Hits are enriched below; roughly 12% of the tested compounds scored in any of these assays.
HP1b binding inh: HTS for Inhibitors of HP1-beta Chromodomain Interactions with Methylated Histone Tails; Chromobox protein homolog 1 (Homo sapiens), P83916; AlphaScreen HP1-beta / biotin-H3K9me3 peptide binding; Potency, µM (top dose mostly 114 µM), for the others: at the top dose activity change, negative = inhibition, actives largely listed as inhibitors; 390,000 compounds, 0.56% hits; AID 540317, 2011; also: nearly all actives have a fitted effect of over 70% in size
Target sequence (P83916 whole entry, looked up): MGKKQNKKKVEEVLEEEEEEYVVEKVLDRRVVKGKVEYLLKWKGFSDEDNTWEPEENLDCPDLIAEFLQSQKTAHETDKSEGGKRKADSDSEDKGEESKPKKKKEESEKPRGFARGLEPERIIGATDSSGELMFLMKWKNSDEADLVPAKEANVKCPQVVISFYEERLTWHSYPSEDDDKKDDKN
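Compound inhibition of the preformed complex between 50 nM HP1-beta and 50 nM biotinylated H3K9me3 peptide was read by AlphaScreen. Buffer was PBS pH 7.4 with 0.01% Tween-20. Incubations ran 30 min at room temperature, with 10 ug/mL donor/acceptor beads.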
Sfp PPTase inh: qHTS Assay for Inhibitors of Bacillus subtilis Sfp phosphopantetheinyl transferase (PPTase); Biochemical Sfp PPTase activity, qHTS; Potency, µM, without a hit: largest response in the series, negative = inhibition, hits mostly inhibitors; 310,000 compounds, 3.5% hits; AID 1490, 2009;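 also: the enzyme is Sfp with the accession as filed and its product quenches rhodamine fluorescence; 0% = enzyme reaction without inhibitor and -100% = no enzyme wells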
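Buffer: 50 mM Hepes-Na pH 7.6, 10 mM MgCl2, 0.01% Nonidet P-40, 0.01% BSA. Enzyme 15 nM, pre-exposed to compound 15 min; substrates then added and fluorescence change tracked over 30 min.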
G9a block: qHTS Assay for Inhibitors of Histone Lysine Methyltransferase G9a. Histone-lysine N-methyltransferase EHMT2 (Homo sapiens), Q96KQ7. G9a H3K9 monomethylation, AlphaScreen, 2 h. Potency, µM (top dose mostly 102 µM), without a hit: at the top dose activity, negative = inhibition, usual class: inhibitors. 350,000 compounds, 8.8% hits; also: % is scaled to controls: 0 for no effect and ±100 for the full control effect; nearly all actives have a fitted effect of over 75% in size
Target sequence (Q96KQ7 913-1193 limits assumed): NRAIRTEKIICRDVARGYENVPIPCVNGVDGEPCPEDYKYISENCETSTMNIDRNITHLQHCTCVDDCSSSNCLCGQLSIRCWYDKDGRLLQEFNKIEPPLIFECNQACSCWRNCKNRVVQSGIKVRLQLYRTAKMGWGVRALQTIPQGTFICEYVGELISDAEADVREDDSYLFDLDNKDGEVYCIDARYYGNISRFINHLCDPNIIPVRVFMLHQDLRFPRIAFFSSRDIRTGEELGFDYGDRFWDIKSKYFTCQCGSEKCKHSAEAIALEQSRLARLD
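AlphaScreen read-out: biotin-H3K9 peptide (500 nM) methylation by 20 nM enzyme with 20 uM SAM, 2 h at room temperature after 15 min compound preincubation; anti-monomethyl H3K9 antibody plus donor/acceptor beads, 10 min dark.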
JMJD2A Tudor inh: qHTS Assay for Inhibitors of JMJD2A-Tudor Domain | Potency, µM (doses to about 114 µM), without a hit: at the top dose activity change, negative = inhibition, most hits filed as inhibitors | Lysine-specific demethylase 4A (Homo sapiens), O75164 | AID 504339, 2011 | AlphaScreen JMJD2A-Tudor / H3K4me3 peptide binding | 390,000 compounds, 4.4% hits; also: % is scaled to controls: 0 for no effect and ±100 for the full control effect; nearly all actives have a fitted effect of over 50% in size
BAZ2B block: qHTS Assay for Inhibitors of BAZ2B. Bromodomain adjacent to zinc finger domain protein 2B (Homo sapiens), Q9UIF8. AlphaScreen BAZ2B-H3K14Ac peptide displacement. Potency, µM (top dose mostly 114 µM), for the others: at the top dose activity change, negative = inhibition, hits mostly inhibitors. 360,000 compounds, 4.4% hits; also: % is scaled to controls: 0 for no effect and ±100 for the full control effect; nearly all actives have a fitted effect of over 60% in size
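AlphaScreen luminescence quantifies BAZ2B engagement of H3K14Ac peptide; the protein and biotinylated peptide are both at 50 nM final, buffer PBS pH 7.4 with 0.01% Tween-20, all steps at room temperature.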
An asterisk follows results filed as active; ? = inconclusive; nt = no result given; [ ] = dose if it differs, or a comment. Calls follow the shape of the dose curve; as a rule, active = well fitted curve in the direction sought with a large enough effect; inconclusive = small, poorly fitted or top-dose-only effect, or another doubt; inactive = no such curve, though single readings can be large; an effect the other way counts as inactive or inconclusive. Potency is read from the fitted curve at half-maximal effect.

SMILES	HP1b binding inh	Sfp PPTase inh	G9a block	JMJD2A Tudor inh	BAZ2B block
NCC#Cc1ccccc1	nt	nt	31.0%[12.7 µM]	nt	nt
Cc1cccc(N2C(=O)NC(=O)/C(=C/c3ccc(N4CCOCC4)cc3)C2=O)c1	23.1%	50.1µM*	?	-11.6%	nt
Cc1cccc(N2CCC3(CC2)C(=O)NC(=O)NC3=O)c1	11.2%	nt	nt	-16.7%	nt
CC/C=C\C/C=C\C/C=C\C/C=C\C/C=C\CCCC(=O)NCCc1ccc(O)c(O)c1	nt	-12.8%	nt	nt	nt
C1CCc2nnnn2CC1	nt	-2.0%	19.6%[59 µM]	nt	nt
c1cc(CN2CCC3(CCNCC3)CC2)ccn1	nt	-0.4%	-14.9%[12.7 µM]	nt	nt
Cn1ccnc1P(=S)(c1nccn1C)N1CCOCC1	?	?	?	35.5µM*	?
CCCCCCC(C)(C)c1ccc([C@@H]2C[C@H](O)CC[C@@H]2CCCO)c(O)c1	nt	1.1%	nt	nt	nt
COc1ccc(CCNCc2cccc(C(F)(F)F)c2)cc1OC	-7.3%	-13.7%	11.2µM*	44.7µM*	50.1µM*
Cc1[nH]c2ccccc2c1CN1CCCCC1	3.1%	nt	nt	-13.2%	nt
Cc1cccc(N2C(=O)NC(=O)/C(=C\c3ccc(N4CCOCC4)cc3)C2=O)c1	?	25.1µM*	?	-4.9%	-13.0%
CCCCCC1C(=O)O[C@H](C)[C@@H](NC(=O)c2cccc(NC=O)c2O)C(=O)OC(C)C1OC(=O)CC(C)C (stereo partly drawn)	nt	17.1%	nt	nt	nt
c1ccc2c(CN3CCN(C4CCCCC4)CC3)c[nH]c2c1	?	-25.8%	50.1µM*	?	50.1µM*
CCCN(C(=O)c1cc2c(=O)oc3ccccc3c2s1)c1cccc(Cl)c1	11.3%	nt	-2.5%[59 µM]	?	3.2%
c1ccc2c(CN3CCCCCCC3)c[nH]c2c1	-8.9%	4.8%	?	28.2µM*	-5.4%
CN1CCN(Cc2cc(C(C)(C)C)c(O)c(C(C)(C)C)c2)CC1	?	-18.4%	8.91µM*	2.24µM*	?
C[C@H](CCC(=O)O)C[C@H](C)C[C@H](C)C(=O)/C=C(\O)[C@H](C)C[C@H](C)C/C=C/[C@@H](C)[C@@H](O)[C@@H](C)[C@@H](O)C[C@@H]1CC[C@@](C)(C2CC[C@@](C)([C@@H](C)O)O2)O1 (stereo partly drawn)	nt	2.9%	21.4%[59 µM]	nt	nt
COc1ccccc1CCNCc1cccc(C(F)(F)F)c1	11.8%	12.6%	70.8µM*	-31.2%	7.8%
CCCCCCOc1ccc(CN2CCN(CC)CC2)cc1	0.0%	-1.1%	56.2µM*	-31.3%	?
CCN1CCN(Cc2ccc(OC(F)(F)F)cc2)CC1	25.1%	1.0%	5.6%[12.7 µM]	-23.1%	-35.8%
O=Nc1c(O)c2ccccc2c2ccccc12	?	nt	nt	56.2µM*	nt
CCC1(c2ccccc2)C(=O)NC(=O)N(C(=O)c2ccccc2)C1=O (stereo not drawn)	nt	-6.7%	-1.2%[12.7 µM]	nt	nt
Nc1cc(Cl)c2nonc2c1[N+](=O)[O-]	42.2%	-17.4%	31.6µM*	-12.6%	13.1%
COCCCOc1ccnc(CS(=O)c2nc3ccccc3[nH]2)c1C (stereo not drawn)	22.4µM*	50.1µM*	12.6µM*	35.5µM*	?
C[C@@H]1CC2(CCCC[N+]2(C)C)C[C@H]1C	-2.2%	18.1%	11.2µM*	?	-17.1%
SMILES	HP1b binding inh	Sfp PPTase inh	G9a block	JMJD2A Tudor inh	BAZ2B block
C[C@]12CCC3C(CCC4=C(Cl)C(=O)CC[C@@]43C)C1CCC2O (stereo partly drawn)	nt	6.4%	7.3%[12.7 µM]	nt	nt
C=Cn1ccnc1P(=S)(c1ccc(N(C)C)cc1)c1nccn1C=C	10.7%	-3.7%	-30.3%[59 µM]	?	?
CC1=CC(C)C2C(=O)N(CCC[N+](C)(C)C)C(=O)C2C1 (stereo not drawn)	20.3%	4.8%	?	-4.5%	-22.9%
CNCCc1ccc(O)c(O)c1	?	56.2µM*	31.6µM*	-10.8%	nt
Cc1cccc(-n2nc(C)c(C(=O)N3CCN(c4ccccc4)CC3)c2-n2cccc2)c1	-4.5%	nt	-34.7%[59 µM]	?	?
CCCC(C)(COC(N)=O)COC(=O)NC1CC1 (stereo not drawn)	nt	21.1%	-42.5%[12.7 µM]	nt	nt
CN(N)N=Nc1nc2c([nH]1)c(=O)n(C)c(=O)n2C	17.1%	17.8µM*	2.24µM*	79.4µM*	-18.5%
CC1(C)C(O)CC(=O)[C@]2(C)C1CC(=O)[C@]1(C)C2CC[C@@]2(C)C(c3ccoc3)OC(=O)C3O[C@@]321 (stereo partly drawn)	nt	1.8%	-6.1%[2.33 µM]	nt	nt
CCOc1cc2c(cc1OCC)-n1cccc1C(c1cccc(OCC)c1O)NC2 (stereo not drawn)	?	-7.6%	44.7µM*	44.7µM*	?
CN1CCN(S(=O)(=O)c2ccc(C3CCCCC3)cc2)CC1	-7.9%	nt	8.91µM*	89.1µM*	6.9%
C=CCN1C(=O)/C(=C/c2ccc(N3CCOCC3)o2)C(=O)NC1=S	6.8%	-5.3%	?	-11.6%	?
C=CCN1C(=O)NC(=O)/C(=C/c2cnc(SC)nc2)C1=O	-49.1%	31.6µM*	?	79.4µM*	4.0%
S=P(N1CCOCC1)(N1CC1)N1CC1	-7.4%	nt	nt	-18.2%	nt
C=CCN(CC(=O)c1sc(C(=O)OCC)nc1C)c1cccc(Br)c1	-2.1%	nt	nt	?	nt
Cc1nc2cnc(N3CCNCC3)nc2n(C)c1=O	nt	9.9%	0.4%[12.7 µM]	nt	nt
CC1=C/C(=N\NC(=S)NCCc2ccccc2)CC(C)(C)C1	-11.4%	3.0%	39.8µM*	50.1µM*	?
Cc1cccc(N2CCN(C(=O)c3ccc(CNc4c(N5CCC(C)CC5)c(=O)c4=O)cc3)CC2)c1C	-9.8%	12.5%	29.8%[59 µM]	-23.2%	?
CCN(CCCNS(=O)(=O)c1ccc2c(c1)oc(=O)n2C)c1cccc(C)c1	?	-10.3%	14.1µM*	15.8µM*	-32.1%
O=C(c1ccc(CNS(=O)(=O)c2ccccc2)cc1)N1CCC2(CC1)OCCO2	-1.8%	-14.8%	35.5µM*	?	?
CN1CCN(Cc2ccc(N)cc2)CC1	36.9%	-1.3%	23.6%[0.501 µM]	5.8%	-2.4%
O=C(Nc1ccccc1)N1CC2(CCN(C(=O)Oc3ccccc3)CC2)C1	nt	7.6%	-4.0%[12.7 µM]	nt	nt
Cn1ccnc1P(=S)(c1nccn1C)c1nccn1C	3.8%	50.1µM*	3.55µM*	31.6µM*	?
c1ccc2c(CNC3CCCCC3)c[nH]c2c1	10.4%	5.6%	-8.5%	-19.7%	-4.2%
CC(C)(C)NC(=S)/N=C(\N)N[N+](=O)[O-]	11.2%	?	22.4µM*	-12.4%	?
C=CCN1C(=O)NC(=O)/C(=C/c2cc3c4c(c2)CCCN4CCC3)C1=O	20µM*	?	?	?	50.1µM*
O=P1(Oc2ccccc2)CC=CC(COCc2ccccc2)O1 (stereo not drawn)	35.3%	12.3%	nt	0.7%	nt
